Screening results as filed in PubChem.
Mcl1-Bid inh – Mcl-1/Bid interaction inhibition; AID 1021; inhibition, % at 21.7 µM; 220,000 tested, 0.97% active; TR-FRET Mcl-1/Bid-Dy647 peptide binding, 1536-well;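 active = compounds that cut the binding signal by more than half at the single screening dose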;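 note: His-tagged Mcl-1 with europium anti-His antibody binding Bid BH3 peptide; 0% = Mcl-1 plus peptide wells and 100% = peptide-only wells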
Bcl-xL primary – inhibitors of human Bcl-xL; 320,000 tested, 0.7% active; inhibition, % at 10.9 µM; GST-Bcl-xL / FITC-Bim BH3 peptide fluorescence polarization;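 active = inhibition above the mean of all tested compounds plus 3 SD, cutoff set per campaign, cut at about 30% in these data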;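 note: 0% = DMSO wells and 100% = unlabeled Bim-BH3 peptide competitor; inhibitors lower millipolarization by displacing the labeled peptide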
Target sequence (Q07817 whole entry, looked up): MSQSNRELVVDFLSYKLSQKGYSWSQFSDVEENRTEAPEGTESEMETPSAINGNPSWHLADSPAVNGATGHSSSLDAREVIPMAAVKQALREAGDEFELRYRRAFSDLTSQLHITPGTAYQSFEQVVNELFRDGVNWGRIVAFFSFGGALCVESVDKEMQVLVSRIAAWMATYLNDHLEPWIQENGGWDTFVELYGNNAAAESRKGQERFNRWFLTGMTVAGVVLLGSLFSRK
Mcl1-Noxa inh – disrupts binding of human Mcl-1 to Noxa peptide; Q07820; TR-FRET Mcl-1/Noxa peptide binding, 2 h; inhibition, % at 21.7 µM; 220,000 tested, 1.5% active;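 active = compounds that cut the protein-peptide binding signal by more than 50% relative to plate controls in a single-dose test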;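 note: His-tagged Mcl-1 with rhodamine Noxa BH3 peptide and terbium anti-His antibody; 0% = Mcl-1 plus Noxa peptide wells and 100% = peptide-only wells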
MCL1-BIM inh – inhibitors of human MCL1 binding to BIM-BH3 peptide; GST-MCL1 / FITC-Bim-BH3 fluorescence polarization; inhibition, % at 10.9 µM; 320,000 tested, 0.68% active; AID 2057;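 active = inhibition above the mean inhibition of all tested compounds plus 3 SD, set per campaign, cut at about 40% in these data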;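 note: 0% = DMSO wells and 100% = unlabeled Bim-BH3 peptide control; higher means more loss of mP so more displacement of Bim peptide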
GLD-1 TGE inh – GLD-1-TGE RNA interaction inhibition (C. elegans). Q17339. purified GLD-1 + fluorescein TGE RNA, fluorescence polarization. inhibition, % at 5.96 µM. 320,000 tested, 0.44% active. AID 2280;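 active = percent inhibition above a per-plate cutoff, the plate mean of test compounds plus 3 SD, cut at about 30% in these data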;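 note: 0% = DMSO wells with GLD-1 and probe and 100% = wells lacking GLD-1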
Target sequence (Q17339 whole entry, looked up): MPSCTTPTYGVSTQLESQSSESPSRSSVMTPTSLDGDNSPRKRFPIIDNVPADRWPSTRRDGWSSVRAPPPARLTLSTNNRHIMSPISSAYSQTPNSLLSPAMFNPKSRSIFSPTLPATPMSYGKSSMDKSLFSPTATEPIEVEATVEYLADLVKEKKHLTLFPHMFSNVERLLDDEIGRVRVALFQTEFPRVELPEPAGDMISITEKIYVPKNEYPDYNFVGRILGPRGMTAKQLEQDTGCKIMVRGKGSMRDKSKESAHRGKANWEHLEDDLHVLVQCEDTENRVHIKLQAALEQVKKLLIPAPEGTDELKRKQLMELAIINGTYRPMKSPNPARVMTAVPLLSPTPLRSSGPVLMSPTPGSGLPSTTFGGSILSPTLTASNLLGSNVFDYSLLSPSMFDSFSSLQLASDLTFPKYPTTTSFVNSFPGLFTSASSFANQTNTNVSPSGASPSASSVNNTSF
Mcl-1 Bim block – human Bim-Mcl-1 interaction inhibition. Q07820. Bead-based flow cytometry, Bim peptide-Mcl-1 binding. inhibition, % at 10 µM. 190,000 tested, 0.1% active; in the data active = inhibition above about 40%;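 note: 0% = no compound tracer wells and 100% = peptide blocker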
Active calls of the source: *. Sampled rows, rich in hits. Any-hit rate of the full collection: about 2.3%.

Screening CCOc1ccc(CC(=O)NCc2ccc3c(c2)cc(C)n3C)cc1 returned Mcl1-Bid inh -46, Bcl-xL primary 1, Mcl1-Noxa inh 7, MCL1-BIM inh 5, GLD-1 TGE inh 11 and Mcl-1 Bim block 0.
O=c1c2cc(Br)ccc2nc(-c2ccccc2)n1O was read as Bcl-xL primary 7, MCL1-BIM inh 8 and GLD-1 TGE inh -3.
For CC1N(C)c2cccc3cccc(c23)N1C the results were Mcl1-Bid inh -11, Bcl-xL primary 10, Mcl1-Noxa inh 63*, MCL1-BIM inh 7, GLD-1 TGE inh -66 and Mcl-1 Bim block 11.
O=C(Nc1ccc(Cl)cc1)c1nc[nH]c1C(=O)NCCCNC(=O)c1[nH]cnc1C(=O)Nc1ccc(Cl)cc1 was read as GLD-1 TGE inh 2.
Screening Cc1cc(C)nc(NCC(O)COc2ccccc2C)n1 (stereo not drawn) returned Mcl1-Bid inh 101*, Bcl-xL primary 12, Mcl1-Noxa inh -13, MCL1-BIM inh 4, GLD-1 TGE inh 4 and Mcl-1 Bim block -2.
Screening CCc1cc2cc(C)cc(C)c2[nH]c1=S returned Mcl1-Bid inh 26, Bcl-xL primary 4, Mcl1-Noxa inh 60*, MCL1-BIM inh 2, GLD-1 TGE inh -1 and Mcl-1 Bim block 0.
Screening CCCCn1c(N)c(N(CC)C(=O)c2c(C)noc2C)c(=O)[nH]c1=O returned GLD-1 TGE inh 0.
COc1ccc(C(=O)/C=C/c2cc(OC)c(O)c(OC)c2)c(F)c1 was read as Mcl1-Bid inh 7, Bcl-xL primary 10, Mcl1-Noxa inh 55*, MCL1-BIM inh 15, GLD-1 TGE inh -18 and Mcl-1 Bim block -2.
For O=C(c1ccco1)N1CCN(c2nc3ccccc3n3nnnc23)CC1 the results were Mcl1-Bid inh -28, Bcl-xL primary 41*, Mcl1-Noxa inh 25, MCL1-BIM inh 30, GLD-1 TGE inh 6 and Mcl-1 Bim block -1.
`COCCCNc1nc2c(-c3ccc(Cl)cc3)nnn2c2ccccc12` gave Mcl1-Bid inh 25, Bcl-xL primary 4, Mcl1-Noxa inh -177, MCL1-BIM inh 7, GLD-1 TGE inh 0 and Mcl-1 Bim block -1.
COc1ccc(-n2ncc(C(C)NS(=O)(=O)c3ccc(C)s3)c2C)cc1 (stereo not drawn) was read as Bcl-xL primary 6, MCL1-BIM inh 1 and GLD-1 TGE inh -1.
For O=C(COc1ccccc1)NC(=S)Nc1ccc2c(c1)Cc1ccccc1-2 the results were Mcl1-Bid inh -34, Bcl-xL primary 6, Mcl1-Noxa inh 52*, MCL1-BIM inh 16, GLD-1 TGE inh 7 and Mcl-1 Bim block 13.
`Cc1nnc(Sc2cc(NCCCO)c([N+](=O)[O-])c3nonc23)s1` gave Mcl1-Bid inh -79, Mcl1-Noxa inh 79* and Mcl-1 Bim block -3.
For Cc1ccc(C2(C)NC(=O)N(CC(=O)NC(C)c3ccccc3)C2=O)cc1 (stereo not drawn) the results were Bcl-xL primary -3, MCL1-BIM inh -11 and GLD-1 TGE inh -4.
`Cc1cc(OCCCCOc2ccc(S(N)(=O)=O)c(C)c2)ccc1S(N)(=O)=O` gave Bcl-xL primary 2, MCL1-BIM inh 1 and GLD-1 TGE inh -10.
`C=CCn1c(SCC(=O)Nc2ccc(-c3nc4ccc(C)cc4s3)cc2)nnc1-c1ccncc1` gave Mcl1-Bid inh -20, Bcl-xL primary 2, Mcl1-Noxa inh 63*, MCL1-BIM inh 7, GLD-1 TGE inh -5 and Mcl-1 Bim block -11.
For COc1ccc(CNC(=O)COC(=O)c2ccc(C(=O)c3ccccc3)cc2)cc1 the results were GLD-1 TGE inh -6.
`O=C(N/N=C/c1c[nH]c2ccccc12)c1cc(-c2ccc(-c3ccccc3)cc2)n[nH]1` gave Mcl1-Bid inh 52*, Bcl-xL primary -3, Mcl1-Noxa inh 47, MCL1-BIM inh -4, GLD-1 TGE inh 1 and Mcl-1 Bim block 0.
For O=C(CCS(=O)(=O)c1ccccc1)NCc1ccccc1 the results were Bcl-xL primary 3, MCL1-BIM inh 1 and GLD-1 TGE inh 0.
`COc1ccc(NC(=S)NN2C(C)CCCC2C)cc1` (stereo not drawn) gave Mcl1-Bid inh 42, Bcl-xL primary 4, Mcl1-Noxa inh 52*, MCL1-BIM inh 39, GLD-1 TGE inh 1 and Mcl-1 Bim block -9.
Screening CC(C)C(=O)NC(c1cccs1)c1cc([N+](=O)[O-])c2cccnc2c1O (stereo not drawn) returned Mcl1-Bid inh 55*, Bcl-xL primary 5, Mcl1-Noxa inh 63*, MCL1-BIM inh 2, GLD-1 TGE inh -3 and Mcl-1 Bim block -7.
`O=C(NCCO)Nc1ccc2nc(-c3ccco3)c(-c3ccco3)nc2c1` gave Mcl1-Bid inh 18, Bcl-xL primary 136*, Mcl1-Noxa inh 106*, MCL1-BIM inh 145*, GLD-1 TGE inh 78* and Mcl-1 Bim block 15.
Screening CC1(OC(=O)C2CCCC2)C(=O)C=C2C=C(c3ccsc3)N(CCN3CCOCC3)C=C2C1=O (stereo not drawn) returned Mcl1-Bid inh -107 and Mcl1-Noxa inh -2.
For O=C(O)CCC(CNS(=O)(=O)c1ccccc1)C(F)(F)F (stereo not drawn) the results were Mcl1-Bid inh 0, Bcl-xL primary 2, Mcl1-Noxa inh 70*, MCL1-BIM inh 4, GLD-1 TGE inh -4 and Mcl-1 Bim block 2.
`CCOC(=O)C1CCCN(Cc2ccccc2OCC)C1` (stereo not drawn) gave Mcl1-Bid inh 98*, Bcl-xL primary 2, Mcl1-Noxa inh 16, MCL1-BIM inh 11, GLD-1 TGE inh 2 and Mcl-1 Bim block -3.
`COc1ccc2cc(C3(C)NC(=O)N(CC(=O)NCCC4=CCCCC4)C3=O)ccc2c1` (stereo not drawn) gave Mcl1-Bid inh -5, Bcl-xL primary -2, Mcl1-Noxa inh 10, MCL1-BIM inh -2, GLD-1 TGE inh 2 and Mcl-1 Bim block 4.
`COc1ccc2c(c1)c1ccc3c(c1n2C)C(=O)C=CC3=O` gave Mcl1-Bid inh 33 and Mcl1-Noxa inh 102*.
Screening CN(C)CCCNCC(=O)Nc1ccccc1N1CCOCC1 returned Mcl1-Bid inh 62*, Bcl-xL primary 4, Mcl1-Noxa inh 1, MCL1-BIM inh -3, GLD-1 TGE inh 3 and Mcl-1 Bim block -6.
O=C1c2sc3nc4n(c(=O)c3c2CCC1Br)CCCCC4 (stereo not drawn) was read as Mcl1-Bid inh -20, Bcl-xL primary 30*, MCL1-BIM inh 36, GLD-1 TGE inh 1 and Mcl-1 Bim block -1.
For O=C(C[n+]1ccc(Cc2ccccc2)cc1)Nc1ccccc1 the results were Mcl1-Bid inh -44, Bcl-xL primary 1, Mcl1-Noxa inh 1, MCL1-BIM inh -2, GLD-1 TGE inh -7 and Mcl-1 Bim block 2.
c1ccc2[nH]c(Cn3nnc4ccccc43)nc2c1 was read as Bcl-xL primary 6, MCL1-BIM inh 4 and GLD-1 TGE inh 8.
Screening CC(=O)NC1C(=O)N=C(SCc2ccccc2)NC1=O (stereo not drawn) returned Mcl1-Bid inh -24, Bcl-xL primary 6, Mcl1-Noxa inh 26, MCL1-BIM inh 3, GLD-1 TGE inh 9 and Mcl-1 Bim block 8.
